Reference: PubChem BioAssay (NCI)
This is part of a sample that, as a whole, favours compounds with a hit. Of some 79,000 tested, about 15% had one in any assay. No stated cut-off is given here; in the data, active means growth inhibition above about 70%; inactive means the rest. Where a SMILES comes first, the peptide text is derived from it. The star is where a group is joined. Boc = CC(C)(C)OC(=O)*

Tests used:
[1] = NCI Yeast Anticancer Drug Screen. Data for the rad50 strain (AID 155);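 further: 0% = growth of vehicle-only cultures of the same strain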; conditions: S. cerevisiae rad50 strain growth inhibition; at 50.0 µM; active compounds read high
Method in brief: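 Vehicle-treated cultures provide the reference for the growth inhibition reported for compound-exposed, repair-deficient yeast.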

[2] = NCI Yeast Anticancer Drug Screen. Data for the mec2-1 strain (AID 157); conditions: S. cerevisiae mec2-1 strain, at 50.0 µM, active compounds read high
Method in brief: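 Compounds were applied to mec2-1 yeast cells. Their growth was then compared with that of vehicle-treated cultures to give growth inhibition.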

[3] = NCI Yeast Anticancer Drug Screen. Data for the sgs1 mgt1 strain (AID 161);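 further: 0% = growth of cultures given vehicle only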; conditions: S. cerevisiae sgs1 mgt1 strain, at 50.0 µM, active compounds read high
Method in brief: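 Growth of a repair-deficient yeast mutant was monitored after compound treatment and expressed as inhibition relative to vehicle-treated cultures.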

[4] = NCI Yeast Anticancer Drug Screen. Data for the cln2 rad14 strain (AID 165);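 further: 0% = growth equal to vehicle treated cultures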; conditions: S. cerevisiae cln2 rad14 strain, at 50.0 µM, active compounds read high
Method in brief: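 Strain: cln2 rad14 yeast, altered in cell cycle control and DNA damage repair. Read-out: growth inhibition vs vehicle.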

[5] = NCI Yeast Anticancer Drug Screen. Data for the bub3 strain (AID 167); conditions: S. cerevisiae bub3 mutant strain, at 50.0 µM, active compounds read high
Method in brief: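 Mutant yeast screening strain plus compound; vehicle-treated cultures serve as the 0% inhibition reference.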

[6] = NCI Yeast Anticancer Drug Screen. Data for the mlh1 rad18 strain (AID 175); conditions: S. cerevisiae mlh1 rad18 strain growth inhibition; at 50.0 µM; active compounds read high
Method in brief: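 A repair-deficient yeast strain is exposed to test compound, and growth is scored relative to vehicle-treated controls.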

Measured: growth inhibition

[O-]c1csc2n(-c3ccccc3)c3ccccc3[n+]12
inactive: [1] 4.95% | [2] -16% | [3] 1.85% | [4] 28.4% | [5] -4.65% | [6] 6.65%

O=C(O)c1cccc2c1-c1ccc(NC(=O)C(Cl)Cl)cc1C2=O
inactive: [1] 31% | [2] -1.65% | [3] -6.85% | [4] -5.7% | [5] 16.1% | [6] 12.1%

COc1ccccc1/C=N/NS(=O)(=O)c1ccc(NC(C)=O)cc1
inactive: [1] 0.85% | [2] -7.05% | [3] 14.1% | [4] -14.7% | [5] -41.3% | [6] -4.2%

O=C1C2=C(OCCO2)C(=O)C2=C1OCO2
inactive: [1] 12.4% | [2] 18.4% | [3] 28% | [4] 7.55% | [5] 12.2% | [6] 4.4%

OC(CBr)c1cc(-c2ccccc2)nc2c(Cl)cc(Cl)cc12 (stereo unspecified)
inactive: [1] 31.9% | [2] -8.45% | [3] 33.6% | [4] -16.7% | [5] 11.8% | [6] 50.8%

Cn1cnc(N2CCCC2)c(C#N)c1=S
inactive: [1] 3.45% | [2] -4.95% | [3] -4.7% | [4] -12.2% | [5] 2.55% | [6] 0.25%

CCC(=O)OC1=CC(=O)c2ccccc2C1=O
inactive: [1] 11.6% | [2] 12.4% | [3] 4.7% | [4] 8.6% | [5] -15.5% | [6] 12.6%

O=CC1N=C1c1ccccc1 (stereo unspecified)
inactive: [1] 9.4% | [2] -0.05% | [3] 0.65% | [4] 18.3% | [5] 25.9% | [6] 16.1%

O=C(/C(=C/c1ccccc1)c1ccc(Cl)cc1)c1ccccc1
inactive: [1] 12.6% | [2] 13.9% | [3] 13.7% | [4] -15.1% | [5] 5.9% | [6] -4%

COc1ccc(C2C3=C(COC3=O)Oc3cc4c(cc32)OCO4)cc1OC (stereo unspecified)
inactive: [1] -21.5% | [2] -33% | [3] -17.9% | [4] -3.95% | [5] 5.45% | [6] -10.8%

N#Cc1nc(/C=C/c2cccnc2)oc1N
inactive: [1] -1.9% | [2] 6.7% | [3] -8.1% | [4] -3.65% | [5] -6.55% | [6] -56.6%

COC(=O)C1=C(C(=O)OC)C2(C3C(SC)=CC(C)(C)CC3S1)N(Cc1ccccc1)CCN2Cc1ccccc1 (stereo unspecified)
inactive: [1] -7.65% | [2] -5.25% | [3] -9.95% | [4] 9.05% | [5] -8.7% | [6] -27.2%

CCN(CC)CC[n+]1ccc2c(C)c3[nH]c4ccccc4c3c(C)c2c1
inactive: [1] 37.8% | [2] -2.65% | [3] -4.1% | [4] 3.3% | [5] 31.3% | [6] 15.9%

CN(C)C(=O)Nc1cccc(OC(=O)NC2CC2)c1
inactive: [1] 4.4% | [2] 16.9% | [3] 26.9% | [4] -8.35% | [5] 19.8% | [6] -4.1%

Nc1ccccc1N
inactive: [1] -7.9% | [2] -13.3% | [3] 14.4% | [4] -4.5% | [5] -29.9% | [6] -0.35%

C/C(=N/C(=O)NN)c1ccc(Cl)cc1
inactive: [1] 34.2% | [2] -7.9% | [3] 42.9% | [4] 2.35% | [5] 37.2% | [6] 31.9%

Cc1nc(N)c(N2CCN(S(=O)(=O)N(Cc3ccccc3)Cc3ccccc3)CC2)c(=O)[nH]1
inactive: [1] -10.9% | [2] 2.3% | [3] 2.95% | [4] -11.9% | [5] 14.9% | [6] 3.95%

CN(C)c1nc(Cl)nc2nc(Cl)[nH]c12
inactive: [1] -10.9% | [2] 3.15% | [3] 13.2% | [4] 0.8% | [5] -3.2% | [6] 11.9%

S=C1SCN(C2CCCCCCCCCCC2)CN1C1CCCCCCCCCCC1
inactive: [1] -52.5% | [2] -29.1% | [3] -17.9% | [4] -3.7% | [5] -20% | [6] -40.5%

CCCCN=C(NC#N)NCCCC
inactive: [1] -27.6% | [2] 7.9% | [3] -31.2% | [4] -0.1% | [5] -25.4% | [6] -13.8%

CC(=O)C1C(=O)C(=O)N(CCN2C(=O)C(=O)C(C(C)=O)C2=O)C1=O (stereo unspecified)
inactive: [1] -12.4% | [2] -0.8% | [3] 0.95% | [4] -26.2% | [5] -5.9% | [6] 0.75%

Nc1ccc2cccc(O)c2c1
inactive: [1] 44.1% | [2] 24.2% | [3] 12.9% | [4] -9.4% | [5] 34.2% | [6] 32.4%

CC(NC(=O)C1CCCN1C(=O)OCc1ccccc1)C(=O)O (stereo unspecified)
inactive: [1] -7.7% | [2] 31.1% | [3] -10.5% | [4] 2.1% | [5] -13.2% | [6] -19.6%

OC(c1cc(-c2ccccc2)nc2c1ccc1ccccc12)C1CCCCN1 (stereo unspecified)
inactive: [1] 32.5% | [2] 16.7% | [3] -17.1% | [4] 14% | [5] 11.6% | [6] 26.4%

NC(=O)NNC(=O)c1nc[nH]c1[N+](=O)[O-]
inactive: [1] -24.2% | [2] -3.3% | [3] 11.6% | [4] -15.9% | [5] -18.2% | [6] -13.3%

CC(=O)N1C(=O)C(=O)c2cc(Cl)ccc21
inactive: [1] -1.85% | [2] -6.9% | [3] 3.95% | [4] -2.1% | [5] -0.2% | [6] -1.6%

Clc1cc(Cl)nc(Cl)n1
inactive: [1] 2.4% | [2] -7.1% | [3] -4.95% | [4] 21.1% | [5] 4.6% | [6] -1.65%

CC(=O)c1ccc([C@H](O)[C@H](CO)NC(=O)C(Cl)Cl)cc1
inactive: [1] -1.1% | [2] 0.45% | [3] 6.95% | [4] -57.4% | [5] -21.6% | [6] -16.2%

CC(=O)OCCCC(CCCOC(C)=O)OC(C)=O
inactive: [1] -7.7% | [2] -6.85% | [3] 12.2% | [4] -12.8% | [5] 5.25% | [6] 29.2%

COC(=O)C(N)CSCSC (stereo unspecified)
inactive: [1] -12.8% | [2] 13% | [3] 3.7% | [4] -44% | [5] -13.8% | [6] -5.65%

COC1OC(COC(=O)c2ccccc2)C(SC(=O)c2ccccc2)C1OC(=O)c1ccccc1 (stereo unspecified)
inactive: [1] -21.1% | [2] -1.35% | [3] -32.5% | [4] -2% | [5] -1.4% | [6] -12.5%

OCCc1ccc2ccccc2c1
inactive: [1] 4.05% | [2] -5.95% | [3] 3.05% | [4] -9.3% | [5] 13.8% | [6] -1.15%

COc1ccc2[nH]cc(CC(N)=O)c2c1
inactive: [1] -25.8% | [2] -28.8% | [3] -39.4% | [4] 12.7% | [5] -41.4% | [6] -19.5%

Cc1ccccc1OCC(C)OC(N)=O (stereo unspecified)
inactive: [1] 6.1% | [2] -11.4% | [3] 2.1% | [4] -16.4% | [5] 7% | [6] 6.15%

COCCOC(=O)c1ccccc1Cl
inactive: [1] 23.7% | [2] 15.6% | [3] 16.3% | [4] 8.8% | [5] 7.1% | [6] 22.4%

O=[N+]([O-])c1ccc(N=Nc2ccc(N(CCO)CCO)cc2)cc1
inactive: [1] -5.7% | [2] -8.35% | [3] 24% | [4] 1.25% | [5] 20.2% | [6] 6.1%

O=C1CC[C@@H](S(=O)(=O)c2ccccc2)[C@@H](/C=C/c2ccccc2)O1
inactive: [1] -26.8% | [2] -1.75% | [3] 7.15% | [4] -12.8% | [5] -10.7% | [6] -6.7%

Cc1ccc(S(=O)(=O)CCC(=O)c2ccccc2)cc1
inactive: [1] 9.3% | [2] 16% | [3] 0.95% | [4] 1.3% | [5] 3.25% | [6] 14.6%

CC(C)(C)OC(=O)NC(Cc1ccc(O)cc1)C(=O)N1CCCC1C(=O)O (stereo not drawn) (Boc-Tyr-Pro-OH; configuration not given here)
inactive: [1] -13% | [2] -11.3% | [3] -20.9% | [4] -10.2% | [5] -22.9% | [6] -23.1%

CN(N)C(=O)NCCCl
inactive: [1] -9.1% | [2] -4.6% | [3] 8.25% | [4] 13.4% | [5] -28% | [6] -1.8%

COc1ccc(N/N=C2\CCOc3ccc(C)cc3C2=O)cc1
inactive: [1] 53.6% | [2] 27.8% | [3] 42.5% | [4] 14.6% | [5] 52% | [6] 46.7%
